This is part of a sample that, as a whole, favours compounds with a hit. Of some 83,000 tested, about 20% had one in any assay.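 Note: values are percent growth. 100 is the growth of untreated cells, values between 100 and 0 indicate rising inhibition; between -100 and 0 indicates cell death.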 The source made the active and inactive calls. Rule for the calls: active = growth percent below 10; inactive = the rest.
Each molecule was assayed on HL-60(TB) leukemia (assay: NCI-60 one-dose screen, 48 h (100 = growth as untreated, 0 = no growth, -100 = all killed)). Settings: 10 µM unless noted.
For `N#Cc1c(N)nc(-c2cc(F)cc(C(F)(F)F)c2)nc1-c1ccccc1F`, the growth was 92.8% (inactive). `CN(C)c1ccc(-c2c(C#N)c(N)n3nc(N)c(C#N)c3c2C#N)cc1` was tested, and the growth was 95.7% (inactive). For `COc1cnc2c(c1)C(=O)c1c-2n(CCCN2CCC(N)CC2)c(=O)c2cc([N+](=O)[O-])ccc12`, the growth was 44.3% (inactive). For `N#CC1(C#N)C(c2cccs2)NC(c2cccs2)C1(C#N)C#N` (centres undefined), the growth was 99% (inactive). `CN1CCc2nc3sc(C(N)=O)c(N)c3c(-c3cccs3)c2C1` was tested, and the growth was 7.35% (active). With `N[C@H]1CCC[C@@H]1NCCCCN1C(=O)c2cccc3cccc(c23)C1=O` the growth was 85.5% (inactive). In the case of `Cc1ccc(C)c(/C=C2\CN(C(=O)OC(C)(C)C)C/C(=C\c3cc(C)ccc3C)C2=O)c1`, the growth is reported as 10.7% (inactive). `CN(C)CCC(=O)c1c[nH]c2ccccc12` was tested, and the growth was 96.5% (inactive). With `C=C1/C(=C\C=C2/CCC[C@]3(C)[C@@H]([C@H](C)CCCC(C)(C)O)CC[C@@H]23)C[C@@H](OC(=O)CBr)C[C@@H]1O` the growth was -59.4% (active). For `CCCCCCC(C)(O)c1ccccc1` (centres undefined), the growth was 94.6% (inactive). With `O=C(COc1ccc(-c2nc3ccccc3[nH]2)cc1)N=Nc1c(O)[nH]c2ccccc12` the growth was 103% (inactive). In the case of `CCCCNC(=O)Oc1ccc(/C(=C(\C)c2ccccc2)c2ccc(OCCN3CCCCC3)cc2)cc1`, the growth is reported as 49.4% (inactive). `COc1cc2nc3c(=O)n(CCN(C)C)cnn3c(=O)c2cc1OC` was tested, and the growth was 106% (inactive). With `COc1ccc(C2CC(c3ccc4ccccc4c3)=NN2c2nc(O)c(C3=c4cc(OC)ccc4=NC3=O)s2)cc1` (centres undefined) the growth was 36.2% (inactive).

— PubChem BioAssay (NCI)
